The supplement of paper PMC12494721
Structures can show the parent of a compound that is named as a salt.

Tested on: Clostridium sporogenes DSM 1664
Test: growth (OD595) fold change vs plate DMSO controls (fold change (ratio)); higher = more growth
Details: incubation time: 27 h, anaerobic, 37 °C
Procedure, shortened: (§1)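 After 27 h at 37 °C under anaerobic conditions, 96-well cultures in mGAM were shaken and read at 595 nm. The readings were blank-subtracted, corrected for compound background using 20 µM compound solutions in water, and converted to OD with a calibration factor of 5. Growth is defined as the fold change over the median of DMSO controls on each plate. Fold changes above 1.5 were set to NA, and each value is the mean of 2 biological replicates.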

Compound | growth
Cc1ccccc1C(=O)Nc1ccc(C(=O)N2CCCC(O)c3cc(Cl)ccc32)c(C)c1 (centres undefined) [Tolvaptan] (20 µM) | 1.16
CC(C)(C)NC(=O)[C@H]1CC[C@H]2[C@@H]3CC[C@H]4NC(=O)C=C[C@]4(C)[C@H]3CC[C@]12C [Finasteride] (20 µM) | 1.18
O=c1n(CCCN2CCN(c3cccc(Cl)c3)CC2)nc2ccccn12 [Trazodone hydrochloride] (20 µM) | 1.09
NNc1nncc2ccccc12 [Hydralazine hydrochloride] (20 µM) | 0.972
CN(C/C=C/c1ccccc1)Cc1cccc2ccccc12 [Naftifine hydrochloride] (20 µM) | 1.08
N=c1nc(N2CCCCC2)cc(N)n1O [Minoxidil] (20 µM) | 0.888
C=CC[C@@H]1/C=C(\C)C[C@H](C)C[C@H](OC)[C@H]2O[C@@](O)(C(=O)C(=O)N3CCCC[C@H]3C(=O)O[C@H](/C(C)=C/[C@@H]3CC[C@@H](O)[C@H](OC)C3)[C@H](C)[C@@H](O)CC1=O)[C@H](C)C[C@@H]2OC [Tacrolimus Monohydrate] (20 µM) | 0.867

Tested on: Escherichia coli IAI1
Test: as above
Details: incubation time: 27 h, anaerobic, 37 °C
Procedure, shortened: as §1

Compound | growth
CN(C(=O)CN(CCO)CC(=O)N(C)C(C)(C)Cc1ccccc1)C(C)(C)Cc1ccccc1 [Oxethazaine] (20 µM) | 1.05
CCCCC(CC)CN1C(=O)[C@@H]2[C@H](C1=O)[C@@H]1C=C[C@H]2C1 (mixture of isomers) (20 µM) | 1.02
CC(=O)OCC1=C(C(=O)O)N2C(=O)[C@@H](NC(=O)Cc3cccs3)[C@H]2SC1 [Cephalothin sodium salt] (20 µM) | 1.29
Cc1cc(CC(=O)O)n(C)c1C(=O)c1ccc(Cl)cc1 [Zomepirac sodium salt] (20 µM) | 0.969
CC(CNC1CCCCC1)OC(=O)c1ccccc1 (centres undefined) [Hexylcaine hydrochloride] (20 µM) | 0.961
CC(C)n1c(/C=C/C(O)CC(O)CC(=O)O)c(-c2ccc(F)cc2)c2ccccc21 (centres undefined) [Fluvastatin sodium salt] (20 µM) | 0.995
CCCc1cc(=O)[nH]c(=S)[nH]1 [Propylthiouracil] (20 µM) | 1.06
CC(=O)Nc1ccc(OCC(O)CNC(C)C)cc1 (centres undefined) [Practolol] (20 µM) | 1.01
C[C@@H]1O[C@@H](O[C@H]2[C@H](Oc3cc(O)c(C(=O)CCc4ccc(O)cc4)c(O)c3)O[C@H](CO)[C@@H](O)[C@@H]2O)[C@H](O)[C@H](O)[C@H]1O [Naringin Dihydrochalcone] (50 µM) | 0.965
Nc1cc(-c2ccncc2)c[nH]c1=O [Amrinone] (20 µM) | 0.984
CC#CCn1c(N2CCC[C@@H](N)C2)nc2c1c(=O)n(Cc1nc(C)c3ccccc3n1)c(=O)n2C [Linagliptin] (20 µM) | 1.03
CCOc1ccc2c(c1)C(C)=CC(C)(C)N2 [Ethoxyquin] (20 µM) | 1
Cn1c(=O)c2c(ncn2C)n(C)c1=O [Caffeine] (20 µM) | 0.986
C[C@]12CC[C@@H]3c4ccc(O)cc4CC[C@H]3[C@@H]1CC[C@@H]2O [Estradiol-17 beta] (20 µM) | 1.01
CC(=O)OCC(=O)[C@@]12OC3(CCCC3)O[C@@H]1C[C@H]1[C@@H]3CCC4=CC(=O)C=C[C@]4(C)[C@@]3(F)[C@@H](O)C[C@@]12C [Amcinonide] (20 µM) | 1.02
OCCN1CCN(CCCN2c3ccccc3C=Cc3ccccc32)CC1 [Opipramol dihydrochloride] (20 µM) | 0.948
CC(C)[N+](C)(CCOC(=O)C1c2ccccc2Oc2ccccc21)C(C)C [Propantheline bromide] (20 µM) | 0.986
C[C@H](O)[C@H](O)[C@H]1CNc2[nH]c(N)nc(=O)c2N1 [Sapropterin dihydrochloride] (20 µM) | 0.893
CCN(CC)CCNC(=O)c1cc(S(C)(=O)=O)ccc1OC [Tiapride hydrochloride] (20 µM) | 0.484
CNCCCN1c2ccccc2CCc2ccccc21 [Desipramine hydrochloride] (20 µM) | 1.09
COc1ccccc1OCC(O)CN1CCN(CC(=O)Nc2c(C)cccc2C)CC1 (centres undefined) [Ranolazine] (20 µM) | 1.01
CC(=O)c1ccc2c(c1)N(CCCN1CCC(CCO)CC1)c1ccccc1S2 [Piperacetazine] (20 µM) | 0.148
